Compounds without any hit were thinned out: in the full panel of roughly 79,000, 15% have a hit. The source made the active and inactive calls. No stated cut-off is given here; in the data, active means growth inhibition above about 70%; inactive means the rest.
Assay: NCI Yeast Anticancer Drug Screen. Data for the sgs1 mgt1 strain (AID 161);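 further: 0% = growth of cultures given vehicle only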
Settings: S. cerevisiae sgs1 mgt1 strain, at 5.0 µM (retest, dose inferred, filed as 0.5), active compounds read high
Method in brief: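 Inhibition of yeast growth, normalised to vehicle-treated controls, is reported for a strain bearing genetic alterations in DNA damage repair.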
In the case of `O=C(O)CCCCCCCCCCOc1ccc(Cl)cc1Cl`, the growth inhibition was 0% (inactive).
With `C=C(CN1CCCC1)C(=O)c1ccc(OC)cc1` the growth inhibition was -8% (inactive).
With `CNC(=O)OCc1c(COC(=O)NC)c(-c2ccc(OC)cc2)n2c1CCC2` the growth inhibition was 44% (inactive).
With `CCCCC(=S)N1CCN(c2ccccc2)CC1` the growth inhibition was 5% (inactive).
In the case of `CCN(CC)C(=S)N/N=C/c1cc(OC)ccc1O`, the growth inhibition was -33% (inactive).
In the case of `COc1ccc2c(c1)CN1C(CCC3c4ccccc4NC31)C2` (stereo not drawn), the growth inhibition was -5% (inactive).
For `CCCCC(=O)N/N=C(\C)[C@]1(O)Cc2c(O)c3c(c(O)c2[C@@H](OC2CC(N)C(O)C(C)O2)C1)C(=O)c1c(OC)cccc1C3=O` (stereo partly drawn), the growth inhibition was 17% (inactive).
In the case of `C=C1C(=O)C23OC2C1CCC(=O)C1(C)CC[C@H](OC(C)=O)C(C)(C)[C@H]1CC3O` (stereo partly drawn), the growth inhibition was 92% (active).
For `Cc1nc(N)sc1N=Nc1ccc(Cl)cc1Cl`, the growth inhibition was 4% (inactive).
For `O=C(O)c1cc2c3ccccc3sc2c2ccccc12`, the growth inhibition was -1% (inactive).
With `COc1ccc2c(c1)C(Br)CCC(Br)C2=O` (stereo not drawn) the growth inhibition was -17% (inactive).
In the case of `Cc1cc(OCCl)ccc1[N+](=O)[O-]`, the growth inhibition was -16% (inactive).
In the case of `COC(=O)c1nnc(C(=O)OC)c2c1[nH]c1ccccc12`, the growth inhibition was 2% (inactive).
In the case of `O=S(Nc1ccccc1Br)c1ccccc1` (stereo not drawn), the growth inhibition was -3% (inactive).
With `Cc1c2c(c(C)c3c1OC(C)(C)CC3)OC(C)(C)CC2` the growth inhibition was -14% (inactive).
For `O=c1cc(CSc2ccc(Cl)cc2)occ1O`, the growth inhibition was 3% (inactive).
For `Cc1ccc2c(c1)[n+]([O-])c(N)n[n+]2[O-]`, the growth inhibition was 17% (inactive).
With `CC(=O)c1c2c(cc3c1CC1(C3)Cc3cc4c(c(C(=O)O)c3C1)CCC4)CCC2` (stereo not drawn) the growth inhibition was 65% (inactive).
